Screening data (PubChem)
Shown is part of a subset that was picked to be rich in hits.
FBPA Giardia inh = inhibitors of Giardia lamblia fructose-1,6-bisphosphate aldolase; A8B2U2; purified Giardia FBPA; Potency, µM (series often up to 59.6 µM), for inactives: at the highest dose activity, negative = inhibition, hits mostly inhibitors; actives 0.71% (n = 290,000); AID 2451; further: potency means the concentration at half of the fitted maximal effect; on the % scale 0 is the no-effect control and ±100 the full control effect; nearly all actives have a fitted effect of over 55% in size
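40 nM FBPA preincubated 10 min at RT with compound (up to 57.5 uM final), then substrate plus GAPDH/TPI/NAD/arsenate coupling and diaphorase/resazurin added. Fluorescence read after 20 min at RT, 525/598 nm.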
Sm TGR inh = inhibitors of Schistosoma mansoni thioredoxin glutathione reductase. actives 3% (n = 360,000). Potency, µM (doses to about 114 µM), without a hit: at the highest dose activity change, negative = inhibition, most hits filed as inhibitors. purified TGR, DTNB reduction, TNB absorbance 405 nm. Q962Y6; further: potency means the concentration at half of the fitted maximal effect; on the % scale 0 is the no-effect control and ±100 the full control effect; nearly all actives have a fitted effect of over 60% in size
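Kinetic colorimetric format: TGR-catalysed, NADPH-driven DTNB reduction monitored via TNB absorbance. Enzyme dispensed at 20 nM; compound exposure 15 min at room temperature before reaction start.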
Cycloheximide cs = counter-screen hit for Shiga toxin inhibitors, cycloheximide; cell reporter, cycloheximide protein synthesis inhibition counterscreen; max response, %; actives 12% (n = 300,000); AID 2314; in the data active means max response mostly above about 13%, no sharp cut-off; inactive means mostly below about 14%; further: read at 38.3 µM for the half of the compounds with a filed dose; 0% is about no effect
Shiga inhibitor = blocks Shiga toxin action in Vero cells; inhibition, % at 38.7 µM; Vero cells, Shiga toxin protein synthesis inhibition reporter; actives 9.2% (n = 290,000); in the data active means inhibition mostly above about 28%, no sharp cut-off; inactive means mostly below about 43%; further: 0% is about no effect
TbPYK inhibitor = inhibitors of Trypanosoma brucei pyruvate kinase; TbPYK enzyme, Kinase-Glo Plus ATP luminescence, 45 min; Potency, µM (doses to about 76.8 µM), for inactives: at the top dose activity, negative = inhibition, most hits filed as inhibitors; actives 0.12% (n = 410,000); AID 624173; further: potency means the concentration at half of the fitted maximal effect; on the % scale 0 is the no-effect control and ±100 the full control effect; nearly all actives have a fitted effect of over 50% in size
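Luminescent Kinase-Glo Plus end-point after 45 min room-temperature reaction of T. brucei pyruvate kinase started with 130 uM ADP (final). Buffer TEA 50 mM pH 7.2 with KCl, MgCl2, BSA, Tween-20; titration-based qHTS with fitted concentration-effect curves.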
LmPK inhibitor = blocks Leishmania mexicana pyruvate kinase activity; purified LmPK, Kinase-Glo ATP luminescence, 1 h; Potency, µM (doses to about 57.5 µM), for inactives: at the highest dose activity change, negative = inhibition, actives largely listed as inhibitors; actives 0.37% (n = 290,000); Q27686; AID 1721; further: potency means the concentration at half of the fitted maximal effect; on the % scale 0 is the no-effect control and ±100 the full control effect
Target sequence (Q27686 whole entry, looked up): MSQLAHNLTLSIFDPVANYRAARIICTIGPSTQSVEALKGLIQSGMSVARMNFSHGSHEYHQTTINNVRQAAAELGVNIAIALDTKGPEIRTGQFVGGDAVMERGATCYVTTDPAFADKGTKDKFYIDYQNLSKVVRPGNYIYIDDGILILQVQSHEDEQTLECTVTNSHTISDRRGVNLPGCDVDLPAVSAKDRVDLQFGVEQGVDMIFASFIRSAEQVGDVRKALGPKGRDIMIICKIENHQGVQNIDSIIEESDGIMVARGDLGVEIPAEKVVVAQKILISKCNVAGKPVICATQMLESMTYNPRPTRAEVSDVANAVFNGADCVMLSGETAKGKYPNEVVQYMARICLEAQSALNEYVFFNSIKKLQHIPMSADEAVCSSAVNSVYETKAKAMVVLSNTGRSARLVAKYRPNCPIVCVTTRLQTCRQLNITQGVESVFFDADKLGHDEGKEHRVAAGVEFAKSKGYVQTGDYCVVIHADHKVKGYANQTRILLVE
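0.1 nM LmPK, 0.5 mM PEP, 0.1 mM ADP; 50 mM imidazole pH 7.2, 7 mM MgCl2, 50 mM KCl; 1 h RT. Kinase-Glo luminescence readout, normalized to no-enzyme (full inhibition) and uninhibited wells.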
An asterisk follows results filed as active; [ ] = remark or other dose. Unless noted, the call rests on the fitted dose curve; in most records, active means well fitted curve in the direction sought with a large enough effect; inconclusive means small, poorly fitted or top-dose-only effect, or another doubt; inactive means no such curve, though single readings can be large; an effect the other way counts as inactive or inconclusive.

For O=C(COC(=O)c1cccnc1Cl)c1ccc(OC(F)F)cc1 the results were FBPA Giardia inh -1.3%, Sm TGR inh -1.5%, Cycloheximide cs 10.8, Shiga inhibitor -11.2, TbPYK inhibitor -1.2% and LmPK inhibitor 15.8µM*.
Cc1ccc(NC(=S)NCc2ccccc2)cc1C was read as TbPYK inhibitor 2.5%.
CC(C)COc1ncnc2c1sc1nc3c(cc12)COC(C)(C)C3 was read as FBPA Giardia inh 4.1%, Sm TGR inh -9.1%, Cycloheximide cs 14.3, Shiga inhibitor 21.5* and LmPK inhibitor -6.4%.
For Cc1cc(C)n(-c2nc(SCC(=O)NCC3CCCO3)c3c4c(sc3n2)CCCC4)n1 (configuration not stated) the results were FBPA Giardia inh 4.8%, Sm TGR inh 0.0%, Cycloheximide cs -5.8, Shiga inhibitor -16.0 and LmPK inhibitor 0.8%.
Screening COC(=O)c1ccccc1NC(=O)c1ccc2c(c1)CCN2S(=O)(=O)c1ccc(C)cc1 returned Sm TGR inh -1.1% and TbPYK inhibitor -0.9%.
Clc1ccc(-c2cn3nc4c(nc3n2)CCCC4)cc1 was read as FBPA Giardia inh inconclusive, Sm TGR inh inconclusive, Cycloheximide cs 37.1*, Shiga inhibitor 87.7*, TbPYK inhibitor -8.8% and LmPK inhibitor 14.1µM*.
CCOC(=O)/C(C#N)=C(C)/C=C1\Sc2ccccc2N1CC was read as FBPA Giardia inh 0.2%, Sm TGR inh -22.1%, Cycloheximide cs 13.5, Shiga inhibitor -5.6, TbPYK inhibitor 2.1% and LmPK inhibitor 1.7%.
O=C1CSCc2nc3ccccc3n21 was read as TbPYK inhibitor -12.7%.
For O=C(Nc1ccc(O)cc1)c1ccc(NC(=O)c2cccs2)cc1 the results were FBPA Giardia inh 2.5%, Sm TGR inh -7.2%, Cycloheximide cs 37.8*, Shiga inhibitor 86.8*, TbPYK inhibitor 2.1% and LmPK inhibitor 3.4%.
Cc1cc(C)c(S(=O)(=O)NCC(c2ccco2)S(=O)(=O)c2cccs2)c(C)c1 (configuration not stated) was read as Sm TGR inh 0.282µM* and TbPYK inhibitor -3.9%.
Screening COc1ccc(NC(=O)C2(c3ccc(NC(=O)c4ccc(OC(C)=O)cc4)cc3)CCCC2)cc1 returned FBPA Giardia inh -1.4%, Sm TGR inh 11.1%, Cycloheximide cs -1.7, Shiga inhibitor -3.6, TbPYK inhibitor -14.9% and LmPK inhibitor 5.4%.
For CCOc1ccc2nc(NC(=O)CSCC(=O)Nc3cc(C)on3)sc2c1 the results were Sm TGR inh -17.2% and TbPYK inhibitor -6.6%.
CCc1nnc(NC(=O)c2nc(S(=O)(=O)Cc3ccc(C)cc3)ncc2Cl)s1 was read as Sm TGR inh 31.6µM*, Cycloheximide cs 57.0*, Shiga inhibitor 78.3*, TbPYK inhibitor -12.9% and LmPK inhibitor 2.4%.
Fc1ccc(N2CCN(c3nc4ccccc4c4nc(-c5ccccc5)nn34)CC2)cc1 was read as Sm TGR inh -1.3% and TbPYK inhibitor 4.2%.
CCc1ccccc1NC(=O)c1noc(C(C)C)c1[N+](=O)[O-] was read as FBPA Giardia inh -2.8%, Sm TGR inh inconclusive, Cycloheximide cs 5.2, Shiga inhibitor 20.8, TbPYK inhibitor -5.1% and LmPK inhibitor 0.2%.
For CC1C[N+](=C2C=C(N3CCOCC3)CC(C)(C)C2)CC(C)O1 (configuration not stated) the results were FBPA Giardia inh -2.0%, Sm TGR inh 2.6%, Cycloheximide cs 3.9, Shiga inhibitor -3.5, TbPYK inhibitor -28.6% and LmPK inhibitor 7.9%.
For CN(C)c1ccc(/C=N/NC(=O)C2COc3ccccc3O2)o1 (configuration not stated) the results were FBPA Giardia inh -14.6%, Sm TGR inh 15.8µM*, Cycloheximide cs -0.1, Shiga inhibitor 2.9, TbPYK inhibitor 28.2µM* and LmPK inhibitor 6.7%.
Screening COc1ccccc1OCC(=O)OC/C(O)=C(\C#N)c1nc2ccccc2[nH]1 returned FBPA Giardia inh -2.4%, Sm TGR inh -8.9%, Cycloheximide cs 15.6*, Shiga inhibitor 10.1, TbPYK inhibitor -11.0% and LmPK inhibitor -1.0%.
COc1ccc(C2C(C#N)=C(N)Nc3nc4ccccc4n32)cc1 (configuration not stated) was read as FBPA Giardia inh 1.1%, Sm TGR inh 0.4%, Cycloheximide cs 27.2*, Shiga inhibitor 26.4*, TbPYK inhibitor -6.8% and LmPK inhibitor -3.0%.
For CCOC(=O)CN1C(=O)S/C(=C/c2cc(C)n(-c3ccccn3)c2C)C1=O the results were FBPA Giardia inh inconclusive, Sm TGR inh -0.2%, Cycloheximide cs 58.7*, Shiga inhibitor 68.9*, TbPYK inhibitor -3.3% and LmPK inhibitor 3.9%.
CC(=O)c1ccc(OCc2cc(C(=O)N(C)Cc3nc4c(C)cccc4[nH]3)no2)cc1 was read as FBPA Giardia inh 4.4%, Sm TGR inh -16.0%, Cycloheximide cs 6.6, Shiga inhibitor 18.0, TbPYK inhibitor -1.2% and LmPK inhibitor 0.0%.
For CC(=O)OCC1OC(c2ccc3c(c2)OCO3)C=CC1OC(C)=O (configuration not stated) the results were FBPA Giardia inh -1.7%[12.9 µM].
For COc1ccc(-c2cnn(-c3ccccc3)c2N)cc1OC the results were FBPA Giardia inh 3.7%, Sm TGR inh 6.8%, Cycloheximide cs 12.3, Shiga inhibitor 36.0, TbPYK inhibitor -4.3% and LmPK inhibitor -0.9%.
For CC1CN(C(=S)NC(=O)c2ccccc2)CC(C)O1 (configuration not stated) the results were Sm TGR inh 2.0%, Cycloheximide cs -1.1, Shiga inhibitor 1.9, TbPYK inhibitor -2.8% and LmPK inhibitor 3.1%.
`Cc1ccc(C(=O)NC2CCCCC2)cc1` gave Sm TGR inh -14.5%, Cycloheximide cs 30.7*, Shiga inhibitor 28.7, TbPYK inhibitor 3.0% and LmPK inhibitor -14.9%.
Cc1cccc(C)c1OCc1cc(=O)n2c3c(sc2n1)CCCC3 was read as Sm TGR inh 3.3% and TbPYK inhibitor -3.2%.
O=C(c1ccccc1)c1nn(-c2ccccc2)c(=O)cc1C(F)(F)F was read as FBPA Giardia inh 16.5%, Sm TGR inh -13.3%, Cycloheximide cs 17.0*, Shiga inhibitor 26.6, TbPYK inhibitor -9.0% and LmPK inhibitor -0.2%.
`COc1ccc(-c2cnc3c(-c4ccc(F)cc4)cnn3c2N)cc1` gave FBPA Giardia inh 8.9%, Sm TGR inh -33.6%, Cycloheximide cs 51.0*, Shiga inhibitor 121.2*, TbPYK inhibitor 0.2% and LmPK inhibitor 12.7%.
COc1cc2cncc(Cc3ccccc3)c2cc1O was read as TbPYK inhibitor -0.9%.
For CC(C)(C)OC(=O)N1CCCC(C(=O)Nc2cccc(C(=O)N3CCOCC3)c2)C1 (configuration not stated) the results were TbPYK inhibitor -0.4%.
For CSc1ccccc1OCc1cc(C(=O)NCc2ccc(C)s2)no1 the results were FBPA Giardia inh -2.8%, Sm TGR inh 0.0%, Cycloheximide cs 22.7*, Shiga inhibitor 41.2*, TbPYK inhibitor 3.3% and LmPK inhibitor -0.5%.
